Columns and labels:
[1] = target: Tumor necrosis factor receptor superfamily member 10B (Homo sapiens) (UniProt O14763); experiment: viability loss of caspase-8 NB7 cells with TRAIL – with/without TRAIL, luminescence panel, confirmation (AID 651596); conditions: NB7 neuroblastoma + caspase-8, TRAIL sensitization, NB7 Caspase-8, with TRAIL, mean of runs, at 10 µM, stronger effect = higher value
[2] = as above; conditions: NB7 neuroblastoma + caspase-8, without TRAIL, NB7 Caspase-8, without TRAIL, mean of runs, at 10 µM

Tumor necrosis factor receptor superfamily member 10B (Homo sapiens), sequence (O14763 whole entry, looked up): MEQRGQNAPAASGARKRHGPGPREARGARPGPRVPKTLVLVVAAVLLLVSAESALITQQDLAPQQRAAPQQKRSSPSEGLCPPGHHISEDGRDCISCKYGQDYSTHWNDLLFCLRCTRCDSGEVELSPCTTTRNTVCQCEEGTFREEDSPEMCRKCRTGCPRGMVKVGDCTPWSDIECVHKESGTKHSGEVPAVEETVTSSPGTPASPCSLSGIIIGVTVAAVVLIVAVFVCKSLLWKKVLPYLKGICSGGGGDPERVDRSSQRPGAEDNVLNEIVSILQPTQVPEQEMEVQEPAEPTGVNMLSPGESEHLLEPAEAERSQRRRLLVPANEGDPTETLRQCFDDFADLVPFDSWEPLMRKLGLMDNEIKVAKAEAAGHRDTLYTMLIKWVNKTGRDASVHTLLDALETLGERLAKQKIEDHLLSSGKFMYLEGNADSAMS

| Compound | activity [1] | activity [2] |
| --- | --- | --- |
| c1ccc2nc(-c3nc4ccccc4o3)ccc2c1 | 79.6% | 76% |
| C/C(=N\Nc1nncc2ccccc12)c1cccc(OC(F)F)c1 | 75.8% | 72.8% |
| COc1ccc(-n2cc(C(=O)c3ccccc3O)cn2)cc1 | 39.1% | 29.7% |
| COc1ccc(-c2nc3ccccc3c(=O)[nH]2)cc1 | 73.8% | 77.5% |
| Cc1nc(N)nc(N)c1-c1ccc([N+](=O)[O-])cc1 | 71.8% | 81.2% |
| CC1(C)N=C(N)N=C(N)N1c1ccc(OCC(=O)Nc2ccccc2)c(Cl)c1 | 78.5% | 82.3% |
| C/C(=N\NC(=O)c1ccccn1)c1ccc(Cl)cc1 | 44% | 46% |
| CCc1nnc(NC(=O)CSc2nc3c(cc2C#N)CCC3)s1 | 73.7% | 70.8% |
| O=C(NCC1CC1)c1ccc2c3n(nc2c1)-c1ccccc1CO3 | 89.8% | 89.5% |
| CCOc1ccc(/C=N/NC(=O)c2ccccc2NC(=O)c2ccc(OC)cc2)cc1 | 72.6% | 57.7% |
| O=C(Nc1nc2ccccc2[nH]1)C12CC3CC(CC(C3)C1)C2 | 66.2% | 65.7% |
| Cc1cc(C)n(-c2ccc(C(=O)Nc3ccc(C)c(S(=O)(=O)N4CCOCC4)c3)cc2)n1 | 63.5% | 24.2% |
| Cc1nc(NCC2CCCO2)nc2c1C(=O)CC(C)C2 (stereo not given) | 33% | 40.6% |
| COc1cccc(-c2nnc(-c3ccc(C)o3)o2)c1 | 64.9% | 65.2% |
| CCOC(=O)c1cccc(N2C(N)=NC(N)=NC2(C)C)c1 | 52.6% | 69.5% |
| CCOCc1nc(N)nc(N)c1-c1cccc(Cl)c1 | 46.8% | 61.9% |
| O=C(CSc1nnc(-c2csc3c2CCCC3)o1)Nc1ccccc1 | 76.4% | 76.5% |
| O=C(NOCc1ccccc1)c1ccc(Cl)cc1 | 45.1% | 43.2% |
| Cc1ccc2nc(-c3ccccn3)[nH]c2c1 | 81% | 83.9% |
| C#Cc1cc(N2CCN(C(=O)c3ccoc3)CC2)n2nc(-c3cccc(Cl)c3)cc2n1 | 98.4% | 97.3% |
| CC(C)(C)OC[C@H](NC(=O)c1[nH]cnc1C(=O)Nc1ccccc1F)C(=O)OC(C)(C)C | 55.4% | 59.2% |
| NC(Cc1ccc(C(F)(F)F)cc1)c1csc(NC(=O)Nc2ccccc2Cc2ccccc2)n1 (stereo not given) | 75% | 96.2% |
| CN(C)c1ccc(-c2nc3ccccc3n2C)cc1 | 92.3% | 89.8% |
| Oc1cccc2ccc(Nc3ccccn3)nc12 | 88.8% | 95.5% |
| Cc1ccc(-c2nn(-c3ccccc3)cc2NC(=O)CCl)cc1 | 94% | 95% |

Reference: PubChem BioAssay
